Experimental data taken from PubChem BioAssay (Tox21).
Activity calls are given as the source filed them. Calls come from the whole dose curve; as a rule, active = well fitted curve in the direction sought with a large enough effect in the repeat runs; inconclusive = weak or mixed curves; inactive = flat fitted curve, though single readings scatter.

Assay: qHTS assay to test for compound auto fluorescence at 590 nm (red) in HepG2 cell free culture (AID 720684)
Conditions: cell-free medium autofluorescence, red 540/590 nm; series mostly up to 91.3 µM; fluorescence, % of Rose Bengal: at the top concentration
Description: U.S. Tox21 Program National Center for Advancing Translational Sciences [NCATS] NIH Chemical Genomics Center [NCGC] U.S. Environmental Protection Agency [EPA] National Institutes of Environmental Health Sciences [NIEHS] National Toxicology Program [NTP] U.S. Food and Drug Administration [FDA] Tox21 Assay Overview: Compound auto fluorescence often interferes with screening of the compound library against various biological targets and signaling pathways. Some of these compounds may have fluorophoric properties. Such properties may interfere with the assay outputs resulting in false positives and/or negatives. To decrease such complications and ensure the compound activities are relevant in terms of biological response, the Tox21 10K compound library was screened for auto fluorescence. From the fluorophores used as reporter signals in our screening assays, the auto fluorescence equivalencies of compounds against three fluorophores have been evaluated: Triamterene, Fluorescein and Rose Bengal sodium for blue, green and red fluorescence, respectively. The fluorescence intensities were measured using Excitation/Emission wavelengths at 405/460nm, 485/535nm and 540/590nm for blue, green and red labels, respectively. This assay includes the red fluorescence data.
Tox21 Assay Protocol Summary: 5 uL of culture medium (MEM containing 10% FBS) per well was dispensed into black wall/clear bottom 1536-well plates using a Multidrop Combi Dispenser (ThermoFisher Scientific, Waltham, MA). After 23 nL compound or DMSO vehicle was transferred into assay plate by a pintool work station (Kalypsys, San Diego, CA), fluorescence intensities in the assay plates were measured by an Envision (PerkinElmer, Shelton, CT) plate reader using three labels for measuring blue, green and red fluorescence at […] 460, 535 and 590nm respectively.
% is set by controls: 0 for no effect and ±100 for the full control effect.

| Structure (SMILES) | fluorescence, % of Rose Bengal |
| --- | --- |
| CCCCCCOC(=O)CC(CC(=O)OCCCCCC)(OC(=O)CCC)C(=O)OCCCCCC | 0.0058% (inactive) |
| C#CC(O)C(CC)CCCC (stereo not given) | 0.0386% (inactive) |
| N[C@@H](CS)C(=O)O | -0.207% [at 95.7 µM] (inactive) |
| Cc1c(C)n(CCN(C)C)c2ccc(C(=O)OCCN(C)C)cc12 | 0.0194% [at 46 µM] (inactive) |
| CC(CCO)CCCC(C)(C)O (stereo not given) | -0.176% (inactive) |
| CC(O)CN(CCCN(C)C)CCCN(C)C (stereo not given) | -0.243% (inactive) |
| Cc1ccc(Nc2ccc(O)c3c2C(=O)c2ccccc2C3=O)cc1 | 0.0108% (inactive) |
| CCOC(=O)Nc1ccc2c(c1)N(C(=O)CCN1CCOCC1)c1ccccc1S2 | 0.0254% [at 18.6 µM] (inactive) |
| Cn1ccc2cc3c(cc21)CCN3C(=O)Nc1cccnc1 | 0.0231% [at 46 µM] (inactive) |
| Nc1ccn(C2CO[C@H](CO)O2)c(=O)n1 (stereo not given in full) | 0.0166% [at 46 µM] (inactive) |
| NC(=O)c1c(Cl)cccc1Cl | 0.0803% (inactive) |
| CC(=O)c1ccc(C)cc1 | -0.3% (inactive) |
| NS(=O)(=O)c1cc(C2(O)NC(=O)c3ccccc32)ccc1Cl (stereo not given) | 0.348% [at 18.6 µM] (inactive) |
| CCCCC=O | 0.0679% (inactive) |
| O=Cc1ccccc1[N+](=O)[O-] | -0.0293% (inactive) |
| CC(=O)OC(C)(C)C | -0.097% (inactive) |
| O=C(O)/C=C/c1ccc(/C=C/C(=O)O)cc1 | -0.0681% [at 46 µM] (inactive) |
| CCO[Si](C)(OCC)OCC | -0.006% (inactive) |
| COC(=O)C1=C(C)NC(C)=C(C(=O)OCC(C)=O)C1c1ccccc1[N+](=O)[O-] (stereo not given) | -0.159% [at 46 µM] (inactive) |
| COc1cccc(OC)c1 | -0.239% (inactive) |

| Structure (SMILES) | fluorescence, % of Rose Bengal |
| --- | --- |
| Cc1cc(C)cc(OCC2CNC(=O)O2)c1 (stereo not given) | 0.55% [at 46 µM] (inactive) |
| CC(C)(O)C(=O)c1ccc(OCCO)cc1 | -0.0661% (inactive) |
| Cc1ccccc1Br | -0.0473% (inactive) |
| COc1cc(CCC(C)=O)ccc1O | -0.274% (inactive) |
| C=C(C)C(=O)OCCC(C)OC(=O)C(=C)C (stereo not given) | 0.0507% (inactive) |
| C[N+](C)(C)CC[N+]1(C)Cc2c(Cl)c(Cl)c(Cl)c(Cl)c2C1 | -0.333% [at 46 µM] (inactive) |
| O=C(O)c1cccc(C(=O)O)n1 | -0.0035% (inactive) |
| CN1[C@@H]2CC[C@H]1CC(NC(=O)n1c(=O)[nH]c3ccccc31)C2 (stereo not given in full) | -0.0293% [at 46 µM] (inactive) |
| CSc1nc(NC2CC2)nc(NC(C)(C)C)n1 | -0.0436% (inactive) |
| CCCCOCC(C)OCC(C)O (stereo not given) | 0.02% [at 95.7 µM] (inactive) |
| O=C(O)C(O)[C@H](O)[C@@H](O)[C@H](O)[C@H](O)CO (stereo not given in full) | -0.312% [at 95.7 µM] (inactive) |
| CCCCc1ccc2cccc(S(=O)(=O)O)c2c1 | 0.0461% (inactive) |
| CCN1CCCC(OC(=O)C(c2ccccc2)c2ccccc2)C1 (stereo not given) | 0.44% [at 18.6 µM] (inactive) |
| c1ccc2cnncc2c1 | -0.178% (inactive) |
| CN(C)N=Nc1ccccc1 | 0.0092% (inactive) |
| CCN1CCN(c2cc3c(cc2F)c(=O)c(C(=O)O)cn3C2CC2)CC1 | -0.234% [at 46 µM] (inactive) |
| c1cc(CN2CCCCC2)cc(OCCCNc2nc3ccccc3s2)c1 | -0.0554% [at 46 µM] (inactive) |
| O=C(O)c1ccccc1S | -0.0234% [at 46 µM] (inactive) |
| CC(=O)CCc1ccc(O)cc1 | 0.106% (inactive) |
| COc1cc(C)cc(O)c1 | -0.0513% (inactive) |
